Only some compounds are listed: those with a hit (about 1.1% of all), similar ones and a draw of the others.
LMNA splice mod: modulators of lamin A splicing | Potency, µM (highest dose often 46.1 µM), for the others: at the top dose ratio change, negative = inhibition, usual class: inhibitors | HeLa LMNA splicing GFP/RFP minigene ratio, 48 h | 200,000 compounds, 0.01% hits | AID 1487; active = well fitted inhibition curve with a large enough effect in the signal ratio, with a control signal flat, not every such curve was filed as active; inconclusive = small, poorly fitted or top-dose-only effect, or effect the other way, or a change in a side signal; the % refers to the signal ratio; note: potency is the fitted concentration of half-maximal effect; % is set by controls: 0 for no effect and ±100 for the full control effect
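S3 HeLa stable clones carrying a lamin A-EGFP splicing minigene plus DsRed2 were seeded at 600 cells/well in Opti-MEM with 2% FBS, pin-dosed and incubated 48 h at 37°C. Acumen cytometry (488 nm) gave the GFP/RFP total-intensity ratio.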
CBFb-RUNX1 inh: blocks binding between human CBF-beta and RUNX1; Potency, µM (doses to about 59.8 µM), for the others: at the highest dose activity, negative = inhibition, hits mostly inhibitors; AID 1477; Q01196+Q13951; 230,000 tested, under 10 active; AlphaScreen CBFb-His/RUNX1-biotin binding, biochemical; note: % of control where 0% means no effect
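Proteins preincubated together for 20 min at RT before compound addition; 15 min later, nickel and streptavidin beads were added and left 90 min prior to AlphaScreen measurement.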
HTT cytoprotect: cytoprotection in Huntington HTT-Q103 PC12 cell model; PC12 HTT-Q103 induced, cytoprotection, ATP luminescence, 40 h; 230,000 compounds, 0.14% hits; Potency, µM (top dose mostly 56.4 µM), for inactives: cytoprotection (ATP increase), usual class: activators; note: potency is the fitted concentration of half-maximal effect; % of control where 0% means no effect; nearly all actives have a fitted effect of over 45% in size
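PC12 cells with ecdysone-inducible HTT exon 1 Q103-GFP, induced with 100 nM tebufenozide and co-treated with library compounds in a dose series (1536-well, 1500 cells/well). Cytoprotection read as ATP content by ATPlite luminescence.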
HTT aggregate: inhibitors of mutant huntingtin aggregate formation in PC12 cells; PC12 HttQ103-GFP aggregates, Acumen cytometry, 40 h; 220,000 compounds, 1.1% hits; Potency, µM (highest dose often 46.1 µM), without a hit: top-dose activity change, negative = inhibition, hits mostly inhibitors; note: potency is the fitted concentration of half-maximal effect; % is set by controls: 0 for no effect and ±100 for the full control effect; nearly all actives have a fitted effect of over 60% in size
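PC12 cells stably carrying ecdysone-inducible HTT exon 1 Q103–GFP were induced with tebufenozide (100 nM final) and treated with library compounds in titration. GFP aggregates in lysates were counted by laser scanning cytometry.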
NPSR antagonist: neuropeptide S receptor (human) antagonism, cAMP; 220,000 compounds, 1% hits; Potency, µM (series often up to 38.3 µM), for inactives: at the top dose activity change, negative = inhibition, usual class: inhibitors; Q6W5P4; CHO-NPSR cells, cAMP TR-FRET, antagonist mode; note: potency is the fitted concentration of half-maximal effect; % is set by controls: 0 for no effect and ±100 for the full control effect; nearly all actives have a fitted effect of over 50% in size
Target sequence (Q6W5P4 whole entry, looked up): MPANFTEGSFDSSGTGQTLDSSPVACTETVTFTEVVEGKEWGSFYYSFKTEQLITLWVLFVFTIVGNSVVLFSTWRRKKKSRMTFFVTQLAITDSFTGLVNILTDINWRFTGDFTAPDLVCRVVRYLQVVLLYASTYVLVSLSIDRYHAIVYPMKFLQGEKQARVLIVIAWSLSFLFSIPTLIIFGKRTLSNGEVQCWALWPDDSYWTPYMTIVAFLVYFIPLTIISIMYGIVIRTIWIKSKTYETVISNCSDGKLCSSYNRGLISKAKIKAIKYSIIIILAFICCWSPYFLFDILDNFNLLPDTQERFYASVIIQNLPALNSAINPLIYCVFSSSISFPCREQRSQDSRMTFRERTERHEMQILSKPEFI
MBNL1-CUG inh: MBNL1-poly(CUG) RNA binding inhibition; Q9NR56; 280,000 compounds, 0.036% hits; TR-FRET MBNL1-His/biotin-(CUG)12 binding, 665/545 ratio; Potency, µM (titrated, usually from 57.5 µM), for inactives: top-dose activity change, negative = inhibition, usual class: inhibitors; active = well fitted inhibition curve with a large enough effect in the signal ratio, with a control signal flat, not every such curve was filed as active; inconclusive = small, poorly fitted or top-dose-only effect, or effect the other way, or a change in a side signal; inactive = no such curve, though single readings can be large or run the other way; the % refers to the signal ratio; note: potency is the fitted concentration of half-maximal effect; % is set by controls: 0 for no effect and ±100 for the full control effect
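TR-FRET between His-tagged MBNL1 and biotin-(CUG)12 RNA, detected with Tb anti-His antibody (0.055 ng/ul) and streptavidin-XL665 (5 nM), 60 min at room temperature. Compounds titrated 92 nM to 58 uM; 665/545 nm ratio normalized to buffer and complex controls.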
Active calls of the source: *; ? = inconclusive; · = no result given; ! = not confirmed by another sample; [ ] = remark or other dose. Unless noted, calls come from the whole dose curve; as a rule, active = well fitted curve in the direction sought with a large enough effect; inconclusive = small, poorly fitted or top-dose-only effect, or another doubt; inactive = no such curve, though single readings can be large; an effect the other way counts as inactive or inconclusive.

SMILES | LMNA splice mod | CBFb-RUNX1 inh | HTT cytoprotect | HTT aggregate | NPSR antagonist | MBNL1-CUG inh
COc1cc(CC(=O)Nc2ccc(Cl)c(C(F)(F)F)c2)cc(OC)c1OC | ? | 11.1% | 21.9%[10 µM] | 10µM* | -17.2% | -6.0%
Cn1c(N=Nc2ccc(N3CCOCC3)cc2)[n+](C)c2ccccc21 | 1.1%[46 µM] | 4.4% | · | · | 7.94µM* | 18.3%
COc1cccc(N2CCN(C(=O)C3CCN(S(=O)(=O)c4cn(C)cn4)CC3)CC2)c1 | -4.4%[46 µM] | · | · | · | · | ·
O=[N+]([O-])c1ccc(O)c2ncccc12 | ? | ? | -288.9% | 3.55µM* | -31.4% | ?
Cc1nnc2n(-c3ccccc3)c(=O)c3c4c(sc3n12)COC(C(C)C)C4 (configuration not stated) | 3.4% | 5.0% | -1.3% | -8.6% | -11.4%[46.1 µM] | 4.2%
CC1(OC(=O)c2ccc(Cl)nc2)C(=O)C=c2cc(-c3ccsc3)ncc2=C1OC(=O)C1CCCC1 (configuration not stated) | 5.1%[9.22 µM] | 11.3%[13.1 µM] | -43.1%[10 µM] | · | · | ·
Cc1cccc(-n2c(C)n[nH]c2=S)c1 | 11.0%[0.0737 µM] | 6.5% | 3.55µM* | 11.7% | 7.8%[46.1 µM] | 6.1%
CCOC(=O)C1=C(c2ccccc2)O/C(=C(/C#N)C(F)(F)F)S1 | ? | 4.6% | -11.1% | ? | 7.94µM* | 11.9%
N[C@@H](CCCCNC(=O)CCCC[C@@H]1SC[C@H]2NC(=O)N[C@H]12)C(=O)O | · | 0.398µM* | · | · | · | ·
O=S(=O)(c1cccc2cnccc12)N1CCCNCC1 | 0.1% | 5.5% | ? | 12.6µM*! | 1.0% | -11.6%
CC(C)C1C(=O)Nc2ccc(S(=O)(=O)NCCc3ccc(Cl)cc3)cc21 (configuration not stated) | -7.0%[46 µM] | · | · | · | · | ·
CCCCc1nc2c(c3c1C[C@H](C)OC3)CN(S(=O)(=O)c1ccc(C#N)cc1)CC2 | ? | -0.4%[13.1 µM] | -32.8%[10 µM] | · | · | ·
COCCN1C(=O)/C(=C/c2ccc(OCc3ccc(C(=O)O)cc3)c(OC)c2)SC1=Nc1ccccc1 | 8.9% | 4.3% | · | ? | 12.6µM* | 7.9%[11.5 µM]
CCOc1cc(/C=C2\C(=O)N(c3nc(-c4ccc(Br)cc4)cs3)N=C2c2ccccc2)ccc1O | ? | ? | -24.6% | 1.8% | 10µM* | 10.5%
CCCCc1cc2c(cn1)=C(OC(=O)c1ccc(Cl)nc1)C(C)(OC(=O)CC)C(=O)C=2 (configuration not stated) | 3.8%[9.22 µM] | 0.3%[13.1 µM] | 5.2%[10 µM] | · | · | ·
Cc1c(CCOC(=O)CC23CC4CC(CC(C4)C2)C3)sc[n+]1CC(=O)c1ccc(Br)cc1 | ? | -1.4% | -14.7% | 16.3% | 10µM* | -4.7%
COc1cccc(OC)c1OCc1cc(C2C3CCCC=C3C(C#N)=C(N)C2(C#N)C#N)c(C)cc1C (configuration not stated) | ? | 0.7% | ? | -16.8% | 3.16µM* | 2.2%
O=C(/C=C/c1cccc2ccccc12)c1ccncc1 | ? | -3.5% | 6.6%[10 µM] | -12.1% | 13.6%[46.1 µM] | 20.7%
CC(=O)c1c(C)[nH]c(C(=O)OCCCCN2C(=O)c3ccccc3C2=O)c1C | ? | -2.1% | -35.7% | 2.82µM* | -11.1%[46.1 µM] | 0.2%
COc1ccc(C(C#N)N2CCCCC2)cc1OC (configuration not stated) | -0.8% | 1.8% | -0.8%[10 µM] | 8.0% | -18.7%[46.1 µM] | -6.1%
N[C@@H]1CCN(O)C1=O | · | -7.6% | -29.3% | · | · | ·
CN1CCC[C@H](C(=O)OCC(=O)[C@]2(O)CC[C@@H]3[C@H]4CCC5=CC(=O)CC[C@@]5(C)[C@H]4[C@@H](O)C[C@]32C)C1 | · | · | -19.9%[10 µM] | · | · | ·
Cc1cccc(C(=O)Nc2sc(-c3ccccc3)cc2C(=O)O)c1 | · | 19.7% | -12.3%[10 µM] | -2.6%[9.22 µM] | 12.6µM* | -3.1%
CC(=O)OCC(=O)[C@@]1(O)CCC2C3C[C@H](C)C4=CC(=O)C=CC4(C)C3C(O)CC21C (some centres not stated) | ? | -9.2% | -47.9% | -5.9% | · | ·

Bioassay records (PubChem)
